A selection: hits, their analogues and other compounds. The true share with any hit is near 8.1%.
RORgamma inh = qHTS for inhibitors of ROR gamma transcriptional activity | Drosophila S2 Gal4-RORgamma UAS-luciferase reporter, 20 h | Potency, µM (doses to about 53.6 µM), for inactives: top-dose activity change, negative = inhibition, hits mostly inhibitors | Nuclear receptor ROR-gamma (Mus musculus), P51450 | actives 5.4% (n = 310,000) | AID 2551, 2010; further: on the % scale 0 is the no-effect control and ±100 the full control effect; nearly all actives have a fitted effect of over 60% in size
Target sequence (P51450 whole entry, looked up, the tested form may be a part): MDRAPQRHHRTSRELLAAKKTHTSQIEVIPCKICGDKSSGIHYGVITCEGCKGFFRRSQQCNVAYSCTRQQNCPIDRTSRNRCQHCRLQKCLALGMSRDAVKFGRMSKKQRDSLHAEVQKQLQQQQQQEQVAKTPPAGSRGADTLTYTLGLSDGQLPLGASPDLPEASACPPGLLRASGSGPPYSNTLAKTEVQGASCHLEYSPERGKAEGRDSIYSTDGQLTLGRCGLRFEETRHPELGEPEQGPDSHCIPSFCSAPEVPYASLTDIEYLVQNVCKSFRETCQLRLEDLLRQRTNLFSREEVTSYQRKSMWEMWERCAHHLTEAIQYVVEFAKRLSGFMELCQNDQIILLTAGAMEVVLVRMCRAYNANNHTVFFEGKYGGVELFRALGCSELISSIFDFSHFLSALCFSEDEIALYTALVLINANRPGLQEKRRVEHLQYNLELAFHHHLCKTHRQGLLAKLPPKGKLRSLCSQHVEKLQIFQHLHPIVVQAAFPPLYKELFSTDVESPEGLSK
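ROR gamma transcriptional activity was tracked as Gal4-UAS luciferase output in stably transfected Drosophila Schneider cells, with compound added 1 hr before 700 uM copper sulfate induction and a 20 hr ambient-temperature incubation.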
Epigenetic reg = Quantitative High-Throughput Screen for Regulators of Epigenetic Control. murine LDR cells, GFP reporter derepression, 30 h. Potency, µM (doses to about 53.9 µM), for inactives: top-dose GFP activation, usual class: activators. actives 0.2% (n = 280,000); further: % of control where 0% means no effect; nearly all actives have a fitted effect of over 60% in size
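Reporter derepression read as number of fluorescent GFP-positive objects, 20-120 um in size, counted by laser-scanning cytometer. Mouse LDR line with an epigenetically silenced CMV-GFP locus; compound incubation 30 h, 37 C.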
Sfp PPTase inh = qHTS Assay for Inhibitors of Bacillus subtilis Sfp phosphopantetheinyl transferase (PPTase). actives 3.5% (n = 310,000). Biochemical Sfp PPTase activity, qHTS. 4'-phosphopantetheinyl transferase ffp (Bacillus subtilis), Q9F4F7. AID 1490, 2009. Potency, µM, for inactives: largest response in the series, negative = inhibition, actives largely listed as inhibitors;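 further: the enzyme is Sfp with the accession as filed and its product quenches rhodamine fluorescence; 0% = enzyme reaction without inhibitor and -100% = no enzyme wells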
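Fluorescence-quenching assay with 15 nM Sfp, 5 uM rhodamine-CoA and 12.5 uM BHQ-2-labelled ybbR peptide in pH 7.6 Hepes/MgCl2 buffer. Enzyme was pre-incubated with compound for 15 min at room temperature. Rate was taken from the 30-min fluorescence change (525/598 nm).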
ClpP mod = qHTS Assay for Activators of ClpP; ATP-dependent Clp protease proteolytic subunit (Bacillus subtilis (strain 168)), P80244; purified B. subtilis ClpP, FRET peptide cleavage, 20 min; Potency, µM (series often up to 57.5 µM), inactives show at the top dose activity change, negative = active; actives 1.9% (n = 340,000); AID 651965, 2013; active means well fitted falling curve with a large enough effect; inconclusive means small, poorly fitted or top-dose-only effect; inactive means no such curve, though single readings can be large or run the other way; further: the source files actives as falling curves though it sought activators and does not explain the sign; nearly all actives have a fitted effect of over 65% in size
Target sequence (P80244 whole entry, looked up): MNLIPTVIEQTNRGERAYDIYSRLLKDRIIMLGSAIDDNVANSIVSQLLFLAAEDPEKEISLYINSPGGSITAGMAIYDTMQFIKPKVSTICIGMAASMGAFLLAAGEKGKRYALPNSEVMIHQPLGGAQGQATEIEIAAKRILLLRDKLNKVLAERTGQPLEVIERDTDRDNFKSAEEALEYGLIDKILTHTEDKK
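ClpP 10 microg/mL final, pH 8 Tris/KCl buffer with BSA, glycerol, Tween-20; compound pinned in; FRET-FV substrate; RT 20 min; Ex320/Em430; ΔFRET vs ADEP 5.8 microM, DMSO, no enzyme.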
PINK1 expr mod = A Quantitative High throughput Screen to Identify Chemical Modulators of PINK1 Expression; PINK1 immunofluorescence, high-content cytometry, 24 h; Potency, µM (series often up to 76.6 µM), for the others: at the highest dose activation (PINK1 increase), most hits filed as activators; actives 0.2% (n = 410,000); active means well fitted activation curve with a large enough effect; inconclusive means small, poorly fitted or top-dose-only effect; cell line not stated here; further: % of control where 0% means no effect; nearly all actives have a fitted effect of over 65% in size
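Decision-based qHTS: stable cells, 24 h exposure to five compound concentrations, CCCP as control. Fixed cells stained for PINK1 plus nuclear, mitochondrial and cell markers, cytometer read.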
VP16 counter = VP16 counterscreen qHTS for inhibitors of ROR gamma transcriptional activity; Drosophila S2 Gal4-VP16 UAS-luciferase, luminescence, 20 h; Potency, µM (highest dose often 53.6 µM), without a hit: top-dose activity, negative = inhibition, hits mostly inhibitors; actives 3.5% (n = 310,000);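 further: Gal4-VP16 expression switched on by copper sulfate through the metallothionein promoter; on the % scale 0 is the no-effect control and ±100 the full control effect; nearly all actives have a fitted effect of over 50% in size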
An asterisk follows results filed as active; ! = repeats disagree; [ ] = dose if it differs, or a comment. Unless noted, the call rests on the fitted dose curve; in most records, active means well fitted curve in the direction sought with a large enough effect; inconclusive means small, poorly fitted or top-dose-only effect, or another doubt; inactive means no such curve, though single readings can be large; an effect the other way counts as inactive or inconclusive. Potency means the concentration at half of the fitted maximal effect.

Screening N#C/C(=C(/O)COC(=O)CCC1CCCCC1)c1nc2ccccc2[nH]1 returned RORgamma inh 11µM*, Epigenetic reg -2%, Sfp PPTase inh 16%, ClpP mod -4%, PINK1 expr mod 4% and VP16 counter 10µM*.
`Cc1cc(C(=O)Nc2ccc(C(C)C)cc2)c2c(C)nn(-c3ccccc3)c2n1` gave Epigenetic reg -1%, ClpP mod 20% and PINK1 expr mod 1%.
For Cc1cccnc1NC(=O)c1ccc(Cl)c(S(=O)(=O)N2CCCCCC2)c1 the results were RORgamma inh 4µM*, Sfp PPTase inh 8%, ClpP mod 2%, PINK1 expr mod 6% and VP16 counter inconclusive.
For COC(=O)/C=C/c1ccc2c(c1)S(=O)(=O)N(C1CCCC1)[C@H]2CC(=O)OC the results were ClpP mod -6%.
Screening Cc1ccc2nc(-c3ccc(C)c(NC(=O)COc4ccc(Cl)cc4)c3)oc2c1 returned ClpP mod 4% and PINK1 expr mod 3%.
`O=C(CCN1CCN(CCO)CC1)Nc1ccc(C2CCCC2)cc1` gave RORgamma inh -5%, Epigenetic reg -1%[10.1 µM], Sfp PPTase inh -6%, ClpP mod 0%, PINK1 expr mod 6% and VP16 counter -11%[10 µM].
`COCCNC(=S)NN=C1CCCCC1` gave RORgamma inh 13µM*, Epigenetic reg 2%, Sfp PPTase inh 40µM*, ClpP mod inconclusive, PINK1 expr mod 0% and VP16 counter inconclusive.
Screening CCOC(=O)c1noc2nc(C)n(CC(=O)Nc3cccc(OC)c3)c(=O)c12 returned Epigenetic reg -1%, ClpP mod -3% and PINK1 expr mod 0%.
`O=C(/C=C/c1ccccc1Cl)NCc1ccccc1` gave RORgamma inh -5%, Epigenetic reg -1%, Sfp PPTase inh 1%, ClpP mod -2%, PINK1 expr mod 12%[38.3 µM] and VP16 counter 7%.
Screening COc1ccc(OC)c(NC(=O)c2nc(S(=O)(=O)Cc3ccc(F)cc3)ncc2Cl)c1 returned Epigenetic reg -2%, ClpP mod -2% and PINK1 expr mod 8%.
For CCOC(=O)C(=N/O)/C(C)=N/NC(=O)C(=O)Nc1ccc(Cl)cc1 the results were RORgamma inh -44%, Epigenetic reg 4%, Sfp PPTase inh -3%, ClpP mod 0%, PINK1 expr mod 2% and VP16 counter 20µM*.
Screening O=C(N/N=C/c1ccc(O)c2ncccc12)c1cccc(Br)c1 returned RORgamma inh 16µM*, Epigenetic reg inconclusive, Sfp PPTase inh 23%, PINK1 expr mod inconclusive and VP16 counter inconclusive.
O=C(NCc1ccc(F)cc1)c1cc2c(s1)-c1ccccc1SC2 was read as Epigenetic reg 16%, ClpP mod 4% and PINK1 expr mod 0%.
`CCc1ccc(CNC(=O)c2cc3c(C)nc4ccccc4c3o2)cc1` gave RORgamma inh 27%, Epigenetic reg -1%, Sfp PPTase inh -2%, ClpP mod inconclusive, PINK1 expr mod inconclusive and VP16 counter 18µM*.
`S=C1NCN(Cc2cccnc2)CN1c1cccc(Cl)c1` gave RORgamma inh -12%, Epigenetic reg 0%, Sfp PPTase inh 6%, ClpP mod -2%, PINK1 expr mod 0% and VP16 counter 3%.
For Cc1cccc(Nc2nnc(SCC(=O)N(C)C3CCS(=O)(=O)C3)s2)c1C (stereo not drawn) the results were RORgamma inh 29%, Epigenetic reg 1%, Sfp PPTase inh 18%, ClpP mod 1%, PINK1 expr mod 0% and VP16 counter -2%.
Cc1ccc(/C=C/C(=O)N2CCN(S(=O)(=O)c3cccs3)CC2)o1 was read as RORgamma inh 22%, Epigenetic reg 7%, Sfp PPTase inh 14µM*, ClpP mod -4%, PINK1 expr mod 1% and VP16 counter 2%.
For Cc1nnc(SC2CC(=O)N(c3ccccc3)C2=O)s1 (stereo not drawn) the results were RORgamma inh 1.1µM*, Epigenetic reg -1%, Sfp PPTase inh 35µM*, ClpP mod -1%, PINK1 expr mod 2% and VP16 counter 1µM*.
For CCn1c(C(=O)NCc2ccc(F)cc2)cc2oc3ccccc3c21 the results were Epigenetic reg -3%, ClpP mod 4% and PINK1 expr mod -1%.
For CC(C)(C)NC(=O)NCCc1ccccc1 the results were RORgamma inh -36%, Epigenetic reg -1%, Sfp PPTase inh 7%, PINK1 expr mod 1% and VP16 counter -22%.
Screening O=[N+]([O-])c1ccc(O)c(C(C#Cc2ccccc2)N2CCOCC2)c1 (stereo not drawn) returned RORgamma inh 38%, Epigenetic reg 0%, Sfp PPTase inh -3%, PINK1 expr mod 40µM* and VP16 counter -5%.
For COC(=O)C(O)C1C(C)(C)C(OC(C)=O)C2CC3=C4CC(=O)OC(c5ccoc5)[C@]4(C)CCC3[C@@]1(C)C2=O (stereo partly drawn) the results were RORgamma inh 13µM*, Epigenetic reg 4%, Sfp PPTase inh 5% and VP16 counter 4%.
COc1ccc(-c2[nH]ncc2-c2ccc3c(c2)OCCO3)c(O)c1 was read as RORgamma inh inconclusive, Epigenetic reg 0%, Sfp PPTase inh 9%, ClpP mod -11%, PINK1 expr mod 4% and VP16 counter inconclusive.
`CCOC(=O)N1CCN(C(=O)CSc2nc(-c3cccc(C)c3)ns2)CC1` gave RORgamma inh 29%, Epigenetic reg -1%, Sfp PPTase inh 35µM*, ClpP mod 1%, PINK1 expr mod -2% and VP16 counter 18%.
Screening N#CCCN(C(=S)NC(=O)c1ccco1)c1ccccc1F returned RORgamma inh -26%, Epigenetic reg 2%, Sfp PPTase inh 22µM*, ClpP mod 0%, PINK1 expr mod -1% and VP16 counter 7%.
Screening Cc1cccc(OCCCc2c(C)n[nH]c2C)c1 returned RORgamma inh 11µM*, Epigenetic reg 1%, Sfp PPTase inh -1%, ClpP mod 0%, PINK1 expr mod -1%[38.3 µM] and VP16 counter -1%.
For CCN(Cc1ccccc1)S(=O)(=O)c1ccc(C(=O)N(CCCN(C)C)c2nc3c(F)cccc3s2)cc1 the results were RORgamma inh inconclusive, Sfp PPTase inh 79µM*, ClpP mod -1%, PINK1 expr mod 1% and VP16 counter inconclusive.
`COC(=O)c1c(NC(=O)c2ccc(S(=O)(=O)N(C)C3CCCCC3)cc2)sc2c1CCN(C)C2` gave Epigenetic reg 7%, ClpP mod -9% and PINK1 expr mod 5%.

Screening results: PubChem, National Center for Advancing Translational Sciences (NCATS)
